Experimental data as given in ChEMBL document CHEMBL1157539, “Thousands of chemical starting points for antimalarial lead identification” (Nature, 2010).

Legend:
Format in all cases: functional
Plasmodium falciparum [1] = assay: GSK_TCMDC: Inhibition of Plasmodium falciparum 3D7 in whole red blood cells, using parasite LDH activity as an index of growth. Test compounds present at 2uM
Plasmodium falciparum [2] = assay: GSK_TCMDC: Inhibition of Plasmodium falciparum Dd2 in whole red blood cells, using parasite LDH activity as an index of growth. Test compounds present at 2uM
HepG2 = assay: GSK_TCMDC: Percent inhibition of human HepG2 cell line. Test compounds present at 10uM.

CCc1ccc(O)c(-c2cc(C(=O)Nc3cccnc3)[nH]n2)c1
Inhibition (Plasmodium falciparum [1]): 98% | Inhibition (Plasmodium falciparum [2]): 99% | Inhibition (HepG2): 0%

COc1cccc(C23NC(=Nc4nc5ccccc5[nH]4)NC2(c2cccc(OC)c2)NC(=Nc2nc4ccccc4[nH]2)N3)c1 (configuration not stated)
Inhibition (Plasmodium falciparum [1]): 100% | Inhibition (Plasmodium falciparum [2]): 99% | Inhibition (HepG2): 0%

O=C(Nc1cc(C(F)(F)F)ccc1Cl)c1ccc(Cn2cc(Br)cn2)cc1
Inhibition (Plasmodium falciparum [1]): 91% | Inhibition (Plasmodium falciparum [2]): 67% | Inhibition (HepG2): 24%

O=C(/C=C/c1cccs1)NCC(NCCCNc1cc(=O)c2ccccc2[nH]1)c1cc(Br)cc(Br)c1 (configuration not stated)
Inhibition (Plasmodium falciparum [1]): 100% | Inhibition (Plasmodium falciparum [2]): 58% | Inhibition (HepG2): 0%

COc1ccc(Nc2ccnc3cc4ccccc4cc23)cc1.Cl
Inhibition (Plasmodium falciparum [1]): 100% | Inhibition (Plasmodium falciparum [2]): 73% | Inhibition (HepG2): 32%

CCCC(C)N(Cc1ccc(C(C)(C)C)cc1)C(=O)c1ccc(OC)cc1 (configuration not stated)
Inhibition (Plasmodium falciparum [1]): 100% | Inhibition (Plasmodium falciparum [2]): 98% | Inhibition (HepG2): 7%

Cl.Oc1ccc(CCCc2cc(Oc3c(I)cc(CCc4ncc[nH]4)cc3I)ccc2O)cc1
Inhibition (Plasmodium falciparum [1]): 95% | Inhibition (Plasmodium falciparum [2]): 7% | Inhibition (HepG2): 26%

CC(C)C1C(O)=C(c2ccc3ccccc3c2)C(=O)N1Cc1ccsc1 (configuration not stated)
Inhibition (Plasmodium falciparum [1]): 88% | Inhibition (Plasmodium falciparum [2]): 82% | Inhibition (HepG2): 11%

CCOCCCn1c(=N)c(C(=O)NCc2ccc(OC)cc2)cc2c(=O)n3cccc(C)c3nc21
Inhibition (Plasmodium falciparum [1]): 99% | Inhibition (Plasmodium falciparum [2]): 46% | Inhibition (HepG2): 24%

COc1ccc2ccc(OC)c(CNCCCCCCNCc3c(OC)ccc4ccc(OC)cc34)c2c1.CS(=O)(=O)O
Inhibition (Plasmodium falciparum [1]): 100% | Inhibition (Plasmodium falciparum [2]): 32% | Inhibition (HepG2): 100%

N=C(N)Nc1nc(-c2cccc(NC(=O)CCCCCCCON3C(N)=NC(N)=NC34CCCCC4)c2)cs1
Inhibition (Plasmodium falciparum [1]): 96% | Inhibition (Plasmodium falciparum [2]): 89% | Inhibition (HepG2): 1%

O=C(C=Cc1ccc(Cl)c(Cl)c1)NCCCCCN1CCC(CCNC(=O)c2sc3ccccc3c2Cl)CC1
Inhibition (Plasmodium falciparum [1]): 88% | Inhibition (Plasmodium falciparum [2]): 6% | Inhibition (HepG2): 27%

COc1ccc(NC(=O)/C=C/c2cc(F)cc(C(F)(F)F)c2)cc1OCCN(C(C)C)C(C)C.O=C(O)C(F)(F)F
Inhibition (Plasmodium falciparum [1]): 97% | Inhibition (Plasmodium falciparum [2]): 21% | Inhibition (HepG2): 18%

Cc1cc(N[C@@H](C)C(=O)Nc2ccccc2)nc(NCCc2ccc(F)cc2)n1.O=C(O)C(F)(F)F
Inhibition (Plasmodium falciparum [1]): 100% | Inhibition (Plasmodium falciparum [2]): 43% | Inhibition (HepG2): 33%

O=C(Nc1ccc(S(=O)(=O)N2CCCC2)cc1)c1cc(-c2cccnc2)nc2ccc(Cl)cc12
Inhibition (Plasmodium falciparum [1]): 97% | Inhibition (Plasmodium falciparum [2]): 95% | Inhibition (HepG2): 4%

CN(C)/C(=N/C(=N)NCc1ccc(Cl)c(Cl)c1)NCCCCCCN/C(=N\C(=N)NCc1ccc(Cl)c(Cl)c1)N(C)C
Inhibition (Plasmodium falciparum [1]): 93% | Inhibition (Plasmodium falciparum [2]): 99% | Inhibition (HepG2): 20%

CN(C)CCOc1cc(NC(=O)Nc2cccc([N+](=O)[O-])c2)ccc1I
Inhibition (Plasmodium falciparum [1]): 100% | Inhibition (Plasmodium falciparum [2]): 51% | Inhibition (HepG2): 8%

Cn1cnc(CCNC(=O)c2ccc(-c3ccc(-c4nc5cc(F)ccc5[nH]4)cc3)cc2)c1
Inhibition (Plasmodium falciparum [1]): 92% | Inhibition (Plasmodium falciparum [2]): 15% | Inhibition (HepG2): 17%

O=C(O)C(F)(F)F.c1ccc(CCNc2ccnc(Nc3ccc4[nH]nnc4c3)n2)cc1
Inhibition (Plasmodium falciparum [1]): 100% | Inhibition (Plasmodium falciparum [2]): 95% | Inhibition (HepG2): 33%

CCCNCc1ccc(-c2ccc(CN(CCOC)C(=O)CCCOCc3ccccc3)cc2)nc1.O=C(O)C(F)(F)F
Inhibition (Plasmodium falciparum [1]): 93% | Inhibition (Plasmodium falciparum [2]): 13% | Inhibition (HepG2): 0%

CCCc1cc(Cc2cnc(N)nc2N)cc(CCC)c1OCCCC(=O)OCC
Inhibition (Plasmodium falciparum [1]): 94% | Inhibition (Plasmodium falciparum [2]): 0% | Inhibition (HepG2): 0%

C[C@@H](Oc1cc(-n2cnc3ccc(NC(=O)NC(C)(C)C)cc32)sc1C(N)=O)c1ccccc1Cl
Inhibition (Plasmodium falciparum [1]): 95% | Inhibition (Plasmodium falciparum [2]): 97% | Inhibition (HepG2): 28%

Cc1cc2nc(-c3ccc(C(=O)NCc4cccc(C(F)(F)F)c4)cc3)[nH]c2cc1C
Inhibition (Plasmodium falciparum [1]): 98% | Inhibition (Plasmodium falciparum [2]): 34% | Inhibition (HepG2): 4%

CCN1CCN(c2cc(C)c3cc(NC(=O)c4cccc(C(F)(F)F)c4)ccc3n2)CC1
Inhibition (Plasmodium falciparum [1]): 100% | Inhibition (Plasmodium falciparum [2]): 85% | Inhibition (HepG2): 24%

O=C(Nc1ccc(Cn2ncc(N3CCCNCC3)c(Cl)c2=O)cc1)Nc1ccc(SC(F)(F)F)cc1.O=C(O)C(F)(F)F
Inhibition (Plasmodium falciparum [1]): 93% | Inhibition (Plasmodium falciparum [2]): 68% | Inhibition (HepG2): 9%

CCC(C(=O)Nc1cc(=O)[nH]c2nc(-c3ccco3)nn12)c1ccccc1 (configuration not stated)
Inhibition (Plasmodium falciparum [1]): 87% | Inhibition (Plasmodium falciparum [2]): 68% | Inhibition (HepG2): 2%

CCCCCCNCCOc1ccc(-c2nc(-c3ccccc3)c(-c3ccccc3)[nH]2)cc1
Inhibition (Plasmodium falciparum [1]): 98% | Inhibition (Plasmodium falciparum [2]): 39% | Inhibition (HepG2): 14%

Cn1nc(-c2ccc(Cl)cc2)c2cc(C(=O)NCCN3CCOCC3)sc21
Inhibition (Plasmodium falciparum [1]): 97% | Inhibition (Plasmodium falciparum [2]): 29% | Inhibition (HepG2): 21%

Cc1ccc(O)cc1Nc1ccnc2cc(-c3csc(CNCCN4CCOCC4)n3)ccc12
Inhibition (Plasmodium falciparum [1]): 100% | Inhibition (Plasmodium falciparum [2]): 99% | Inhibition (HepG2): 6%

CC(C)(C)Oc1ccc(NC(=O)c2ccccc2O)cc1
Inhibition (Plasmodium falciparum [1]): 86% | Inhibition (Plasmodium falciparum [2]): 67% | Inhibition (HepG2): 4%

N#Cc1ccc(-c2ccc(C(=O)NCCCCN3CCC(n4cnc5ccccc54)CC3)cc2)cc1
Inhibition (Plasmodium falciparum [1]): 94% | Inhibition (Plasmodium falciparum [2]): 2% | Inhibition (HepG2): 15%

COc1ccc2c(NN=CC=Cc3ccccc3)ccnc2c1
Inhibition (Plasmodium falciparum [1]): 100% | Inhibition (Plasmodium falciparum [2]): 100% | Inhibition (HepG2): 9%

O=C(/C=C/c1ccc(Br)cc1)NCCCCCN1CCC(c2c[nH]c3ccccc23)CC1
Inhibition (Plasmodium falciparum [1]): 99% | Inhibition (Plasmodium falciparum [2]): 19% | Inhibition (HepG2): 73%

O=C(NCc1cccc(C(F)(F)F)c1)c1ccc(CNC(=O)c2ccc(O)c(-c3ccc(Cl)c(Cl)c3)c2)cc1
Inhibition (Plasmodium falciparum [1]): 92% | Inhibition (Plasmodium falciparum [2]): 15% | Inhibition (HepG2): 7%

Cc1cccc2nc(-c3ccc(-c4ccc(CNCC5CCCO5)cc4)s3)[nH]c12.O=C(O)C(F)(F)F (configuration not stated)
Inhibition (Plasmodium falciparum [1]): 100% | Inhibition (Plasmodium falciparum [2]): 96% | Inhibition (HepG2): 11%

O=C(Nc1cccc(-c2cccc(-c3ccc(F)cc3)n2)c1)c1ccc([N+](=O)[O-])o1
Inhibition (Plasmodium falciparum [1]): 99% | Inhibition (Plasmodium falciparum [2]): 42% | Inhibition (HepG2): 100%

CCC(C)(C)c1ccc(N2C(N)=NC(N)=NC2(C)C)cc1.Cl
Inhibition (Plasmodium falciparum [1]): 91% | Inhibition (Plasmodium falciparum [2]): 4% | Inhibition (HepG2): 40%

O=C(O)C(F)(F)F.OCC1CCN(Cc2ccc(-c3ccc(-c4nc5cc(F)ccc5[nH]4)cc3)cc2)CC1
Inhibition (Plasmodium falciparum [1]): 100% | Inhibition (Plasmodium falciparum [2]): 95% | Inhibition (HepG2): 17%

CN(C(=O)/C=C/c1cc(C(F)(F)F)ccc1F)C1CCN(CCCCCNC(=O)/C=C/c2ccc(Cl)c(Cl)c2)C1 (configuration not stated)
Inhibition (Plasmodium falciparum [1]): 93% | Inhibition (Plasmodium falciparum [2]): 1% | Inhibition (HepG2): 16%

O=c1[nH]c2c(cc1CNC1CCCCC1)c(-c1ccc(F)cc1)nn2-c1ccccc1
Inhibition (Plasmodium falciparum [1]): 99% | Inhibition (Plasmodium falciparum [2]): 88% | Inhibition (HepG2): 8%

CCOc1cc(C(=O)NCCN(C(C)C)C(C)C)ccc1-c1nc2cc(Cl)ccc2[nH]1
Inhibition (Plasmodium falciparum [1]): 100% | Inhibition (Plasmodium falciparum [2]): 90% | Inhibition (HepG2): 4%

CC(C)C1=C[C@H]2C[C@]3(C4OCCO4)[C@@H]4CC[C@@H](C)[C@H]4C[C@@]2(C(=O)OCC2COCO2)[C@]13C(=O)OC(c1ccccc1)c1ccccc1 (some centres not stated)
Inhibition (Plasmodium falciparum [1]): 92% | Inhibition (Plasmodium falciparum [2]): 96% | Inhibition (HepG2): 2%

Cc1cc(=NN=Cc2cccc(F)c2)c2cccc(C)c2[nH]1
Inhibition (Plasmodium falciparum [1]): 100% | Inhibition (Plasmodium falciparum [2]): 53% | Inhibition (HepG2): 14%

Cc1cc2nc(-c3ccc(C(=O)NC4CCN(Cc5ccccc5)CC4)cc3)[nH]c2cc1C
Inhibition (Plasmodium falciparum [1]): 93% | Inhibition (Plasmodium falciparum [2]): 99% | Inhibition (HepG2): 0%

CCOC(=O)CC[C@H](NC(=O)c1ccc(NS(=O)(=O)c2ccc(-c3cnc(N)[nH]c3=O)cc2)cc1)C(=O)OCC
Inhibition (Plasmodium falciparum [1]): 95% | Inhibition (Plasmodium falciparum [2]): 2% | Inhibition (HepG2): 5%

COc1ccc(CNC2Cc3ccccc3C2)cc1-c1cccc(S(=O)(=O)NCCN2CCCC2)c1.O=C(O)C(F)(F)F
Inhibition (Plasmodium falciparum [1]): 98% | Inhibition (Plasmodium falciparum [2]): 61% | Inhibition (HepG2): 48%

Cc1cccc(NC(=O)NCc2ccccc2)n1
Inhibition (Plasmodium falciparum [1]): 97% | Inhibition (Plasmodium falciparum [2]): 2% | Inhibition (HepG2): 14%

CCN(CC)CCN(Cc1ccc(-c2ccc(C(F)(F)F)cc2)cc1)C(=O)Cn1c(CCc2ccc(F)c(F)c2F)nc(=O)c2cccnc21.O=C(O)C(O)C(O)C(=O)O
Inhibition (Plasmodium falciparum [1]): 89% | Inhibition (Plasmodium falciparum [2]): 20% | Inhibition (HepG2): 29%

NC1CCCN(Cc2cccc(-c3ccc(-c4nc5cc(F)ccc5[nH]4)cc3)c2)C1.O=C(O)C(F)(F)F (configuration not stated)
Inhibition (Plasmodium falciparum [1]): 100% | Inhibition (Plasmodium falciparum [2]): 99% | Inhibition (HepG2): 40%

Cc1cc(NC(=O)c2cccs2)ccc1OC1CCN(Cc2ccccc2)C1.O=C(O)C(F)(F)F (configuration not stated)
Inhibition (Plasmodium falciparum [1]): 84% | Inhibition (Plasmodium falciparum [2]): 87% | Inhibition (HepG2): 7%

CCCCCN1CCCN(Cc2cccc(NC(=O)c3ccc(Cl)c(Cl)c3)c2)CC1.O=C(O)C(F)(F)F
Inhibition (Plasmodium falciparum [1]): 89% | Inhibition (Plasmodium falciparum [2]): 28% | Inhibition (HepG2): 30%

Cc1cc(Nc2ccc(C)c(Cl)c2)n2ncnc2n1
Inhibition (Plasmodium falciparum [1]): 98% | Inhibition (Plasmodium falciparum [2]): 91% | Inhibition (HepG2): 6%

CC(=O)c1ccc(N2CCN(C(=O)Nc3ccc(Cl)cc3)CC2)cc1
Inhibition (Plasmodium falciparum [1]): 97% | Inhibition (Plasmodium falciparum [2]): 0% | Inhibition (HepG2): 4%

O=C(NC1CCC1)C1CCN(C(c2ccc(Cl)cc2)c2ccc(Cl)cc2)CC1
Inhibition (Plasmodium falciparum [1]): 95% | Inhibition (Plasmodium falciparum [2]): 70% | Inhibition (HepG2): 6%

COc1ccc(CN2CCCC(N3CC4(OC3=O)c3ccccc3-c3ccccc34)C2)c(O)c1 (configuration not stated)
Inhibition (Plasmodium falciparum [1]): 92% | Inhibition (Plasmodium falciparum [2]): 34% | Inhibition (HepG2): 14%

COc1cccc(NC(=O)c2ccc(NCCCN3CCC(C)CC3)c([N+](=O)[O-])c2)c1
Inhibition (Plasmodium falciparum [1]): 100% | Inhibition (Plasmodium falciparum [2]): 46% | Inhibition (HepG2): 9%

COc1cccc(NC(=O)Nc2c(-c3cccc(C(F)(F)F)c3)c(C(F)(F)F)nn2C)c1
Inhibition (Plasmodium falciparum [1]): 93% | Inhibition (Plasmodium falciparum [2]): 30% | Inhibition (HepG2): 2%

CCN(CC)CCOc1ccc(Nc2ncc3cc(-c4c(Cl)cccc4Cl)c(=O)n(C)c3n2)cc1 [PD-0166285]
Inhibition (Plasmodium falciparum [1]): 90% | Inhibition (Plasmodium falciparum [2]): 91% | Inhibition (HepG2): 72%

OC1=C2C(=Nc3ccccc3SC2c2cccs2)c2ccccc21 (configuration not stated)
Inhibition (Plasmodium falciparum [1]): 96% | Inhibition (Plasmodium falciparum [2]): 93% | Inhibition (HepG2): 8%
